Source: ChEMBL document CHEMBL3988442, “University of Dundee, Small-Polar-MMV Screening Library” (2021)
For some of these results: Measured potencies and affinities stand elsewhere.

Assays:
Set-up in all cases: scale not given: direction of the effect not stated beside the values
[1] = biological target: Protein translocase subunit SecA (Escherichia coli (strain K12)) (UniProt P10408); assay: Assay to Identify E. coli SecA ATPase Inhibitors; format: functional; conditions: 30 µM
[2] = biological target: T1, Ubiquitin-activating enzyme e1, putative (Leishmania donovani (strain BPK282A1)) (UniProt E9BSI1); assay: Leishmania donovani Ubiquitin Activating Enzyme (LdE1); format: functional; conditions: 30 µM
T1 sequence (whole entry): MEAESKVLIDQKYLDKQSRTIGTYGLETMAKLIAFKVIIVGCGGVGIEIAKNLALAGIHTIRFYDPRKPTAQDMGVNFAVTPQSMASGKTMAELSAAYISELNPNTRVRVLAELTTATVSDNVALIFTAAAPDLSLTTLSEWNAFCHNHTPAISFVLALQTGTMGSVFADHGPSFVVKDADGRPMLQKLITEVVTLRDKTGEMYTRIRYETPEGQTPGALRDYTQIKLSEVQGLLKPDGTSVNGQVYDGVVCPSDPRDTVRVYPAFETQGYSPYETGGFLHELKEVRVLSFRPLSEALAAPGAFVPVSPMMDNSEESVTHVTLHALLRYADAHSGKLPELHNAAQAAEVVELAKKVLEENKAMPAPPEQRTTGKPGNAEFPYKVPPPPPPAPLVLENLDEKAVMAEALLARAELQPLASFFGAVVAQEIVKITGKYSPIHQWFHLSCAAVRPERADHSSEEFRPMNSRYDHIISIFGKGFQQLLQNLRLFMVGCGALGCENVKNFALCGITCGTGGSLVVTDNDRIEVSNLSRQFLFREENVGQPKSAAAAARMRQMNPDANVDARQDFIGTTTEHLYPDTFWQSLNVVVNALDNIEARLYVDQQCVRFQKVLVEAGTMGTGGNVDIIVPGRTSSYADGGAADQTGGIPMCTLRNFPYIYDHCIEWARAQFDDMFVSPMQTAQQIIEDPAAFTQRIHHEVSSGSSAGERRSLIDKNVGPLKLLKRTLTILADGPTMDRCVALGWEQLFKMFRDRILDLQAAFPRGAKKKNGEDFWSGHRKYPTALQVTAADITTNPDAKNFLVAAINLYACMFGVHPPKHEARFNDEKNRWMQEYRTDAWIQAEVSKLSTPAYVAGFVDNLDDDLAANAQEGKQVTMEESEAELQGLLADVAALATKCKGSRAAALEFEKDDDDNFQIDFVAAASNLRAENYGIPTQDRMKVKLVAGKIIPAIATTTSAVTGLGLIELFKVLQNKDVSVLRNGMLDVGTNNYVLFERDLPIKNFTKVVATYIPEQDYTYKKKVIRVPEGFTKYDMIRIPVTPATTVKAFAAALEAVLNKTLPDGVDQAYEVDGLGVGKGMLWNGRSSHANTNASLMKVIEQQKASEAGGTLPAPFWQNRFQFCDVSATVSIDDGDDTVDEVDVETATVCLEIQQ

[3] = biological target: AMP-activated protein kinase, AMPK (Homo sapiens) (UniProt P54646+O43741+P54619+Q9UGJ0+Q9Y478+Q13131+Q9UGI9); assay: AMP-dependent Kinase enzyme assay. An in vitro enzyme assay that detects ADP turnover that is directly proportional to AMPK activity. This uses naive AMPK that is activated during the assay with MK-8722; format: functional; conditions: 30 µM
[4] = biological target: Sialic acid-binding Ig-like lectin 9 (Homo sapiens) (UniProt Q9Y336); assay: Hs-Siglec9 ALPHAscreen SOP 20170721; conditions: 10 µM
Trypanosoma cruzi = assay: Trypanosoma cruzi phosphomannomutase and mannose-1-phosphate guanylyltransferase assay; format: functional; conditions: 10 µM
[5] = biological target: T2, Arginase-2, mitochondrial (Homo sapiens) (UniProt P78540); assay: in vitro enzyme assay to detect the production of urea directly proportional to the activity of Arginase II; format: functional; conditions: 33.3 µM; further: in the data most compounds retested in dose-response had high values
T2 sequence (whole entry): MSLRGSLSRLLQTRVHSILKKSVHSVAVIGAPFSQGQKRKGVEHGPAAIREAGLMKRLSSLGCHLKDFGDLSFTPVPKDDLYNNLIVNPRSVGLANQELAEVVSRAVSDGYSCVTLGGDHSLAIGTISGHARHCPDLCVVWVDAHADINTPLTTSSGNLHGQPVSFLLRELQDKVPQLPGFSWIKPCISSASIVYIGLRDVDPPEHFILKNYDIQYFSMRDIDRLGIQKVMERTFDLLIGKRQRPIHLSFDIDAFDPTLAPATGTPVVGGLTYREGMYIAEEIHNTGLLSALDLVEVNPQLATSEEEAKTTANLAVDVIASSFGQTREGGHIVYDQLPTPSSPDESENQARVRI

[6] = biological target: T3, Proteasome subunit beta (Trypanosoma cruzi) (UniProt O96673); assay: Trypanosoma cruzi proteasome chymotrypsin-like activity (TcProtChymo) assay.; further: in the data most compounds retested in dose-response had high values; format: functional; conditions: 9.37 µM
T3 sequence (whole entry): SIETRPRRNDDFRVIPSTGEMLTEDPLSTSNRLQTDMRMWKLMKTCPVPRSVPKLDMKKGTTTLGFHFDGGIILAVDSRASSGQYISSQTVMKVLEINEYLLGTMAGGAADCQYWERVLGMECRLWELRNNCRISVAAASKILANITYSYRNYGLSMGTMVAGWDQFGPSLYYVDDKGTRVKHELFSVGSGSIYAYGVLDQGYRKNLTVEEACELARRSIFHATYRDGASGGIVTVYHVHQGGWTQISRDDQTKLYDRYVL

Homo sapiens = species: Homo sapiens; assay: To identify inhibition of the IFN signalling (Jak-Stat) pathway via expression of an eGFP reporter gene under the control of an IFN-stimulated response element (ISRE) containing MxA promoter.; format: functional; conditions: 30 µM
[7] = biological target: T4, Tyrosyl-tRNA synthetase, putative (Trypanosoma cruzi (strain CL Brener)) (UniProt Q4DSP6); assay: Trypanosoma cruzi tyrosyl tRNA synthetase (TcYRS) _High Tyrosine SOP; format: functional; conditions: 30 µM; further: in the data most compounds retested in dose-response had high values
T4 sequence (whole entry): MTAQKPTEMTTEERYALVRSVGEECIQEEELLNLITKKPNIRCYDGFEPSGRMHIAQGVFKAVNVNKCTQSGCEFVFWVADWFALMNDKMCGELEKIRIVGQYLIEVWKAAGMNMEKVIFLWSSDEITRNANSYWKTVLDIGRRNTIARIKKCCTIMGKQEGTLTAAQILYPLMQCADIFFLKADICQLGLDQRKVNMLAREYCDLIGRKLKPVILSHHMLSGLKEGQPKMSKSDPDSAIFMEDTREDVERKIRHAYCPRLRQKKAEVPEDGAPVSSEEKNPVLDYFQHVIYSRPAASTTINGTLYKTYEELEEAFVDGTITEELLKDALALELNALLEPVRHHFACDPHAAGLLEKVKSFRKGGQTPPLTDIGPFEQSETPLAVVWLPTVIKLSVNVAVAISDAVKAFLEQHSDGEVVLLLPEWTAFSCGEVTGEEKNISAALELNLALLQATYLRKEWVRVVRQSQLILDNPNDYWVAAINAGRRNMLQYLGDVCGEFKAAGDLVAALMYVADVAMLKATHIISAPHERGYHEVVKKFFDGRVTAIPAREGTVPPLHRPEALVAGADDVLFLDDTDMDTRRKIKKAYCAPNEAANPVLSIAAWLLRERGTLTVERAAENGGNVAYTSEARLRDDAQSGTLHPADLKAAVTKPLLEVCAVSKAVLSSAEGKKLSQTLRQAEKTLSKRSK

[8] = biological target: T4, Tyrosyl-tRNA synthetase, putative (Trypanosoma cruzi (strain CL Brener)); assay: Trypanosoma cruzi tyrosyl tRNA synthetase (TcYRS) SOP; format: functional; conditions: 30 µM
[9] = biological target: Chromo domain-containing protein 1 (Saccharomyces cerevisiae (strain ATCC 204508 / S288c) (Baker's yeast)) (UniProt P32657); assay: ScCHD-1 Enzyme Inhibition Assay; format: functional; conditions: 30 µM; further: in the data most compounds retested in dose-response had high values
Sequence of Chromo domain-containing protein 1 (Saccharomyces cerevisiae (strain ATCC 204508 / S288c) (Baker's yeast)) (P32657 whole entry, the tested form may be a part): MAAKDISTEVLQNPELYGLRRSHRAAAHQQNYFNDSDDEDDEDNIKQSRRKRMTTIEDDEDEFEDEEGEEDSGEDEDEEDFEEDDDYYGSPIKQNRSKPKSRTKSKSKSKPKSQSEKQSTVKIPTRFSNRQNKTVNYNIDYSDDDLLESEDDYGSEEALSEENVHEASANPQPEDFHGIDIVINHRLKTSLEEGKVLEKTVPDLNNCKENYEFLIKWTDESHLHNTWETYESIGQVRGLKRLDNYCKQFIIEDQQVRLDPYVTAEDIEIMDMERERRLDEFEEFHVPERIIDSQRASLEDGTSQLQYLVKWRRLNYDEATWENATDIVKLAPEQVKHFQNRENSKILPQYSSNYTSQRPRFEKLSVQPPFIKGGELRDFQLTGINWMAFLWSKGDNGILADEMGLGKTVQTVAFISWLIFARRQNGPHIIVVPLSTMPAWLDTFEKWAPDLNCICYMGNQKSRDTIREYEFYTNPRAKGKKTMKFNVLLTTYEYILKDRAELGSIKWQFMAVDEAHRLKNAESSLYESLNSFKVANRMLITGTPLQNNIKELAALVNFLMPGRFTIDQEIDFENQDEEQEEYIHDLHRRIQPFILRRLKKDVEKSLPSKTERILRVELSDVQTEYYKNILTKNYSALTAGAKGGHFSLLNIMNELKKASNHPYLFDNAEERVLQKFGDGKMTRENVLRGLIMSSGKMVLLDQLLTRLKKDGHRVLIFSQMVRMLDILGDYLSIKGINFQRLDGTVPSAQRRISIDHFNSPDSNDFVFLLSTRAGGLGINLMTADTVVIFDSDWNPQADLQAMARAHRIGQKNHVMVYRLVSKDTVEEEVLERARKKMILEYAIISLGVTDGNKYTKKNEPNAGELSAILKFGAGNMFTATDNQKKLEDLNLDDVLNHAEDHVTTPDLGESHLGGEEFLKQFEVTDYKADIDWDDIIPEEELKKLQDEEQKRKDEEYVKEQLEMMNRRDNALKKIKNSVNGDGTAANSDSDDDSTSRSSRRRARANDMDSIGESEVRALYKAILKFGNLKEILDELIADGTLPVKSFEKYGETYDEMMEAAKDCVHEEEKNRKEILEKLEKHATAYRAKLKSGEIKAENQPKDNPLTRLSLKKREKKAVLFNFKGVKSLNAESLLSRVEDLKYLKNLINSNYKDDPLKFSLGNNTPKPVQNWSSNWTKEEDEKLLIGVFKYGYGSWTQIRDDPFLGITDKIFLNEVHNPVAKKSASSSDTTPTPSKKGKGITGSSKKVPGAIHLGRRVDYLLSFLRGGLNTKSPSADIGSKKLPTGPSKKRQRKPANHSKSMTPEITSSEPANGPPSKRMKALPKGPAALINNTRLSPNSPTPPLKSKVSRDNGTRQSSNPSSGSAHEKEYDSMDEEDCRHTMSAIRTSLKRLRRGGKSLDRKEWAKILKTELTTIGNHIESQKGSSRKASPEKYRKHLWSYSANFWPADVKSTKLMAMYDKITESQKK

Sequence of Sialic acid-binding Ig-like lectin 9 (Homo sapiens) (Q9Y336 whole entry): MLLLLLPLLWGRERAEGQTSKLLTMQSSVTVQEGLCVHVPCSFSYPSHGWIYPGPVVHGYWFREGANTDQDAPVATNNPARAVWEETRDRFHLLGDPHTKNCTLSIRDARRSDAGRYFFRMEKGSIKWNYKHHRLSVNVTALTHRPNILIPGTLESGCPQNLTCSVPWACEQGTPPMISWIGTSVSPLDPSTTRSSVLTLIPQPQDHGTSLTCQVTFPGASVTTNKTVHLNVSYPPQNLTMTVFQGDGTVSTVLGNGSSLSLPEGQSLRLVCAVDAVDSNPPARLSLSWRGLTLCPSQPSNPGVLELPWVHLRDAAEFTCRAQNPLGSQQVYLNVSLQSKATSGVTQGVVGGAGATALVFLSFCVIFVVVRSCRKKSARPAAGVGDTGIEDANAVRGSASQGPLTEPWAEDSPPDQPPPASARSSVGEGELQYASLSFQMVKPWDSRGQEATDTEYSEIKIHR
Sequence of Protein translocase subunit SecA (Escherichia coli (strain K12)) (P10408 whole entry): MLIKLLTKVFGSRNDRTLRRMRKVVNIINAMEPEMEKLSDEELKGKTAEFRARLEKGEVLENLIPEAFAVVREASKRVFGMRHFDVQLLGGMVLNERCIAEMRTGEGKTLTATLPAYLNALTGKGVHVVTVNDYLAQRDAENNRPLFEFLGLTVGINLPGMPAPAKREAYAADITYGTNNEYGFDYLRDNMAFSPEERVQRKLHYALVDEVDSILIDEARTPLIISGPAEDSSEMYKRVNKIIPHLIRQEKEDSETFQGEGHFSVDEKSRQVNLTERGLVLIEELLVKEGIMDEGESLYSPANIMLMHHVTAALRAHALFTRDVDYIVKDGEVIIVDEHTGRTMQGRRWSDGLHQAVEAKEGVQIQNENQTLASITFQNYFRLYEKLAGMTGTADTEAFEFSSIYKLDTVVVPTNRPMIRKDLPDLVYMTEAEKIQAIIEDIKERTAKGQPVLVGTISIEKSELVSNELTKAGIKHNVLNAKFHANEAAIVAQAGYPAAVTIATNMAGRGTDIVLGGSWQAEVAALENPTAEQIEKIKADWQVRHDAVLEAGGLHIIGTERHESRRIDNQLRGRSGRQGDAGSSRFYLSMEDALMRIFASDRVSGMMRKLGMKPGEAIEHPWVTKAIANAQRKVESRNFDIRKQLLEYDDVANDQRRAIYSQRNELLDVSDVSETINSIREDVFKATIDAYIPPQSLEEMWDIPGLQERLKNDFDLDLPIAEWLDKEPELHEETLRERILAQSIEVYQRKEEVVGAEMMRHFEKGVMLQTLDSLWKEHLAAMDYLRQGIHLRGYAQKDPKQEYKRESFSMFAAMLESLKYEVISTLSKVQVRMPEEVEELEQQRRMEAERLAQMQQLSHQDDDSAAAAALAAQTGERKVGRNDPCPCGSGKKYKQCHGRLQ

Row | SMILES | Percent Effect [1] [%] | Percent Effect [2] [%] | Percent Effect [3] [%] | Percent Effect [4] [%] | Percent Effect (Trypanosoma cruzi) [%] | Percent Effect [5] [%] | Percent Effect [6] [%] | Percent Effect (Homo sapiens) [%] | Percent Effect [7] [%] | Percent Effect [8] [%] | Percent Effect [9] [%]
1 | Cc1ccccc1CS(=O)(=O)CC(=O)NC1CCCCNC1=O (stereo not given) | -5.33 | 18.2 | -2.46 | 11 | 4.87 | -4.98 | 8.62 | 11 | 4.85 | 21.9 | -8.24
2 | COc1ccc(C2CCCN2C(=O)CCNc2ncccn2)cc1 (stereo not given) | -2.77 | 0 | -2.54 | 0.524 | -1.57 | 5 | 7.1 | 1.66 | 1.07 | -5 | -1.55
3 | Cc1cc(CNCc2c(C)nn(C)c2N2CCOCC2)no1 | -3.31 | 10.5 | -9.93 | 7.93 | 7.14 | 3.06 | 3.68 | -11.7 | 3.43 | 19.5 | -11
4 | CCC(=O)N1CCCC1c1nccnc1Nc1ncccn1 (stereo not given) | 0.559 | -6.76 | 18.4 | 0.16 | -2.57 | -0.232 | -6.24 | -9.16 | 1.07 | -3.9 | -6.85
5 | Cc1nc(CN2CCOC(c3nc(C(C)C)n[nH]3)C2)oc1C (stereo not given) | -1.29 | 5.06 | 3.22 | 7.38 | 2.74 | 2.66 | 1.72 | -4.74 | 3.45 | 8.86 | -3.77
6 | O=C(CN1CCCC1Cn1cncn1)NCCOc1cccc(F)c1 (stereo not given) | -4.88 | 0 | -3.72 | 14.3 | -0.84 | -2.52 | -3.47 | -2.63 | 0.493 | 1.24 | 5.23
7 | O=C(NCC(F)(F)F)C1CSCN1S(=O)(=O)c1ccc(F)cc1 (stereo not given) | -4.1 | 16.5 | 4.27 | -0.453 | 1.33 | -4.95 | 16.5 | 7.19 | 13.5 | 30.4 | -28
8 | COc1cc(N2C[C@@H]3COC[C@]3(COCc3cccc(C)n3)C2)ncn1 | -0.6 | 2.7 | 3.71 | 5.38 | 4.79 | 0.955 | 17.7 | 27.6 | 1.08 | 2.56 | 2.03
9 | CC(=O)N(Cc1noc(C)n1)C1CCN(Cc2cc(C)on2)C1 (stereo not given) | -2.56 | 18.2 | 1.37 | -5.63 | 0.0979 | -1.05 | 18.5 | 12.2 | 10.5 | 30.6 | -15
10 | CCc1nc(C2CCCN(C(=O)c3cnn(CC)c3)C2)no1 (stereo not given) | -7.03 | 0 | 3.03 | -1.97 | -5.16 | 1.18 | 5.66 | -8.3 | 1.06 | 5.2 | -2.87
11 | O=C(NCc1cnc2n1CCN(Cc1ccsc1)CC2)C1CCC1 | -5.62 | 8.11 | -0.353 | 4.49 | 0.293 | 3.72 | 5.24 | -5.3 | 7.53 | 13.6 | -4.47
12 | COCC(C)(O)CNC(=O)COc1ccccc1OC (stereo not given) | -1.78 | 2.74 | 6.7 | -4.63 | -4.31 | 2.27 | 8.52 | 1.8 | 5.38 | 7.5 | -3.71
13 | CCOCC(=O)N1CCC(Oc2ccc(C(F)(F)F)cn2)CC1 | 0.852 | 5.2 | 2.97 | 4.76 | -5.42 | 13.6 | 15.1 | 12.1 | 0 | 3.85 | -4.83
14 | CC(=O)N(Cc1ncc(C)o1)C1CCN(Cc2ccncc2Cl)C1 (stereo not given) | -2.28 | 15.6 | -3.8 | -0.636 | 3.62 | 1.05 | 11.2 | -2.79 | 11.4 | 30.6 | -18.4
15 | O=C(CN1CCCC1Cn1cncn1)NCCc1c(F)cccc1F (stereo not given) | -9.37 | 18.4 | -9.7 | 10.3 | 11.9 | 0.719 | 7.36 | -5.35 | 5.42 | 18.5 | -10.6
16 | Cc1nnc(N2C[C@H](C(=O)NCC3CC3)[C@@H]3CCO[C@@H]3C2)s1 | 0.351 | 0 | 3.72 | 2.6 | -6.02 | -3.23 | 0.696 | 7.74 | 0 | 1.28 | -1.37
17 | Cc1ccc(C(NC(=O)CC2CCN(C(C)C)CC2)C(=O)O)cc1 (stereo not given) | -4.94 | 2.7 | -0.654 | -0.948 | 1.74 | 0.476 | 1.55 | 0.454 | 2.65 | 9.76 | 0.336
18 | N#Cc1ccc(OCCCN2CCc3cncnc3C2)cc1 | -5.04 | 5.06 | -14.8 | 5.6 | -3.68 | -3.04 | -6.14 | 18.3 | -0.493 | 11.4 | -4.55
19 | CN(C)S(=O)(=O)N1CC[C@@H]2CN(Cc3cnn(C)c3)C[C@@H]2C1 | -6.2 | -2.6 | 26.8 | -2.67 | -4.63 | 0.645 | 0.696 | 33.3 | -1.06 | -1.28 | -3.27
20 | CN(CC1COc2ccccc2O1)C(=O)NCCCn1ccnc1 (stereo not given) | -1.25 | 0 | 12.1 | -8.39 | -4.7 | -3.06 | -0.835 | 27.3 | -3.43 | -7.32 | 7.75
